We go through five compounds from PubChem BioAssay.

Unmarked numbers belong to inactive results. The source made the active and inactive calls. Unless noted, no stated cut-off is given here; in the data, active means inhibition above about 44%; inactive means the rest.

The nature of assay [1]: StAR promoter reporter inhibitors, counter-screen for LRH-1 inverse agonist project, cell-based, luminescence, high throughput (AID 651611; in the data active means inhibition above about 28%). Conditions: StAR promoter luciferase reporter counterscreen, at 3.6 µM, active compounds read high.
Assay [2] addresses Nuclear receptor subfamily 5 group A member 2 (Homo sapiens) (UniProt O00482). The assay is described as follows: NR5A2 activity suppression in reporter cells – cell-based, luminescence, confirmation (AID 651613; in the data active means inhibition above about 42%;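 further: HEK293T cells co-transfected with LRH-1 and StAR promoter luciferase reporter; 0% = vehicle wells and 100% = parental cells lacking receptor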). Conditions: cell-based LRH-1 luciferase reporter, inverse agonism; at 3.6 µM; active compounds read high. (A reporter such as luciferase makes a cellular process visible.)
The target of assay [3] is Steroidogenic factor 1 (Homo sapiens) (UniProt Q13285). The assay is described as follows: inverse agonism at SF1 nuclear receptor – cell-based, luminescence, high throughput, counter-screen for LRH-1 inverse agonist project (AID 651614).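 Further: cells cotransfected with StAR promoter reporter and SF1 expression vector; 0% = vehicle on cells with receptor and 100% = vehicle on cells lacking receptor.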 To be noted: cell-based SF1 luciferase reporter, at 3.6 µM, active compounds read high. (In general: Counterscreens check selectivity or assay interference.)
Steroidogenic factor 1 (Homo sapiens), sequence (Q13285 whole entry, looked up): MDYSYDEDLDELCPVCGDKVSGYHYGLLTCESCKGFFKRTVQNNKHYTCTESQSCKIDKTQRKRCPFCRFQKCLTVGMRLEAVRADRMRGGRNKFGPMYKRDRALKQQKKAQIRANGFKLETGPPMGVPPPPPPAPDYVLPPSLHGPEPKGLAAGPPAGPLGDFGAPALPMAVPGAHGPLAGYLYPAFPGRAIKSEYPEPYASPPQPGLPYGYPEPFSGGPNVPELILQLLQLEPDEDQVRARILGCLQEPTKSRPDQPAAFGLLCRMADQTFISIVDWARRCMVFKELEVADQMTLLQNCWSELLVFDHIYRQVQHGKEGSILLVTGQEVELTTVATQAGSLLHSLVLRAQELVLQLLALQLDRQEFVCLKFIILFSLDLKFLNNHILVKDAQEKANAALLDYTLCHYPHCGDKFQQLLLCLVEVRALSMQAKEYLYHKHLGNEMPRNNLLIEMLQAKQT

Assay [4] is described as follows: compounds suppressing VP16-driven luciferase signal – cell-based, luminescence, high throughput, counter-screen for LRH-1 inverse agonist project (AID 651615; in the data active means inhibition above about 33%). Conditions: Gal4-VP16 luciferase reporter cells, at 3.6 µM, active compounds read high.

Nuclear receptor subfamily 5 group A member 2 (Homo sapiens), sequence (O00482 whole entry, looked up): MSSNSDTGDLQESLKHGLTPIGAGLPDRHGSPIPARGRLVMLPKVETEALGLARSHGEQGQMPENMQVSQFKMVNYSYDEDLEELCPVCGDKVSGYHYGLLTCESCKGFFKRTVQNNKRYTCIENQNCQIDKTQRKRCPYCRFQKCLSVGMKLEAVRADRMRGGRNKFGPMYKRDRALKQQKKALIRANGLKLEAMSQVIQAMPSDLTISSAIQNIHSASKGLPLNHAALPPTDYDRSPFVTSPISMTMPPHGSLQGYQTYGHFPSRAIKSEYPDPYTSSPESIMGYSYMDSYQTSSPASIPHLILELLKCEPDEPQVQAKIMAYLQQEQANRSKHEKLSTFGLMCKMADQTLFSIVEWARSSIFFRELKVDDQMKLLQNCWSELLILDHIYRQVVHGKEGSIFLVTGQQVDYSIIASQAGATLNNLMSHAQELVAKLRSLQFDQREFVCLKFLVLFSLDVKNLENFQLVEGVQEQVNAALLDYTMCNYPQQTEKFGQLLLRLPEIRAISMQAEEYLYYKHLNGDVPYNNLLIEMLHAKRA

One may read the inhibition as the change of the read-out against control, counted positive when it falls. Consider `COc1ccc(-c2cc(NC=O)c3ncc(-c4ccc(C(C)=O)cc4)n3c2)cn1`, for which the inhibition was 41.6% (active) in assay [1], 66% (active) in assay [2], 59% (active) in assay [3] and -15.1% in assay [4].
For `CCn1c(=O)[nH]c(=O)c2c(N)c(C(=O)c3cc(F)ccc3F)sc21` the same measures were 10.4%, 59.5% (active), 54.2% (active) and 10.3%.
With `COc1ccccc1NC(=O)c1ccc(NC(=O)COC(=O)C(C)C)cc1`, the inhibition is 12.5% in assay [1], 62.7% (active) in assay [2], 55.7% (active) in assay [3] and -39.4% in assay [4].
For `COc1ccc(Br)cc1/C=C/C(=O)c1ccc(NC(C)=O)cc1` the same measures were 81.4% (active), 95% (active), 94.5% (active) and 85.4% (active).
For `O=C(CSc1n[nH]c(-c2ccccc2)n1)Nc1ccc(F)cc1F` the same measures were 5.84%, 58.4% (active), 50.4% (active) and 3.19%.
